Common to all, as to assay: growth (OD600 after 10 h); higher = more growth (less inhibition)
Experiment [1] relates to E. coli TESEC Alr+ wild-type control. Particulars: compound 0.1 mM; raw OD600 reference: median of DMSO wells 0.241, cell-free background 0.041. Here is the method: (§1)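 TESEC Mtb Alr E. coli, or the Alr+ wild-type control, in 384-well plates with Prestwick library compounds at 0.1 mM and 1% DMSO, across arabinose induction levels of 1E3 to 1E7 nM. Growth is read as OD600 after 10 h at 37 °C in triplicate biological replicates.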

Experiment [2] concerns E. coli TESEC Mtb Alr. Particulars: compound 0.1 mM. Here is the method:
as §1

The test system of another experiment is E. coli TESEC Mtb Asd. The note with it: compound 0.1 mM. As to the method:
(§2)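 TESEC E. coli strains in which the native enzyme is deleted and replaced by arabinose-inducible Mtb Asd, DapB, CysH or TrpD, each grown in its selective medium. Strains were screened against the Prestwick library at 0.1 mM and 1% DMSO in 384-well format at low and high arabinose induction. Growth is read as OD600 after 10 h in triplicate.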

The next experiment deals with E. coli TESEC Mtb DapB. The note with it: compound 0.1 mM. As to the method:
as §2

In experiment [3] the test system is E. coli TESEC Mtb Alr. The note with it: compound 0.1 mM. Here is the method:
(§3)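 TESEC Mtb Alr E. coli (ΔaraC ΔtolC ΔentC Δalr ΔdadX, arabinose-inducible Mtb Alr) or the Alr+ wild-type control strain, grown in defined M9-fructose medium without D-alanine in 96-well plates with Prestwick library compounds at 0.1 mM and 1% DMSO. Low Alr induction is 0.1 µM arabinose and high induction is 10 mM arabinose.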
The source holds these as a separate data set.

Experiment [4] has as its system E. coli TESEC Alr+ wild-type control. Particulars: compound 0.1 mM; raw OD600 reference: median of DMSO wells 0.49, cell-free background 0.052. As to the method:
as §3

Where [5] appears, read: arabinose 1000 nM, raw OD600 reference: median of DMSO wells 0.294, cell-free background 0.041.
The mark [6] stands for this setting: arabinose 10000 nM, raw OD600 reference: median of DMSO wells 0.264, cell-free background 0.041.
[7] abbreviates: arabinose 100000 nM, raw OD600 reference: median of DMSO wells 0.201, cell-free background 0.041.
The mark [8] stands for this setting: arabinose 1000000 nM, raw OD600 reference: median of DMSO wells 0.193, cell-free background 0.041.
[9] abbreviates: arabinose 10000000 nM, raw OD600 reference: median of DMSO wells 0.146, cell-free background 0.041.
The mark [10] stands for this setting: arabinose induction (level): High, raw OD600 reference: median of DMSO wells 0.331, cell-free background 0.041.
The mark [11] stands for this setting: arabinose induction (level): Low, raw OD600 reference: median of DMSO wells 0.417, cell-free background 0.041.
[12] abbreviates: arabinose induction (level): High, raw OD600 reference: median of DMSO wells […], cell-free background 0.041.
[13] abbreviates: arabinose induction (level): Low, raw OD600 reference: median of DMSO wells 0.227, cell-free background 0.041.
Setting [14] is: arabinose 100 nM, raw OD600 reference: median of DMSO wells 0.413, cell-free background 0.052.
[15] abbreviates: arabinose 10000000 nM, raw OD600 reference: median of DMSO wells […], cell-free background 0.052.

Structures can show the parent of a compound that is named as a salt. ± gives the standard deviation of the averaged measurements.

The source of these data is the supplement of paper PMC9262897, “Low-cost anti-mycobacterial drug discovery using engineered E. coli” (Nature Communications, 2022).

Take `Cn1c(=O)c2c(ncn2CC(O)CO)n(C)c1=O` (stereo not drawn) [Diprophylline]: the growth in experiment [1] came out at 0.253 ± 0.0057; in the experiment with E. coli TESEC Mtb Alr [2] (setting [5]) it was 0.271 ± 0.026; in the experiment on E. coli TESEC Mtb Alr [2] (setting [6]), 0.249 ± 0.013; in the experiment on E. coli TESEC Mtb Alr [2] (setting [7]), 0.197 ± 0.018; with E. coli TESEC Mtb Alr [2] (setting [8]) it was 0.182 ± 0.0025; with E. coli TESEC Mtb Alr [2] (setting [9]) it was 0.138 ± 0.0093. The growth in the experiment on E. coli TESEC Mtb Asd (setting [10]) amounted to 0.367 ± 0.021; in the experiment with E. coli TESEC Mtb Asd (setting [11]), 0.452 ± 0.052; in the experiment with E. coli TESEC Mtb DapB (setting [12]), 0.206 ± 0.0061; in the experiment on E. coli TESEC Mtb DapB (setting [13]), 0.24 ± 0.017; in the experiment with E. coli TESEC Mtb Alr [3] (setting [14]) it was 0.421 ± 0.0097; in the experiment on E. coli TESEC Mtb Alr [3] (setting [15]), 0.313 ± 0.057.
As for `C=C1C[C@H]2[C@@H]3C=C(C)C4=CC(=O)CC[C@]4(C)[C@H]3CC[C@]2(C)[C@@]1(OC(C)=O)C(C)=O` [Melengestrol acetate], the growth in experiment [1] was 0.20603 ± 0.00015; in the experiment with E. coli TESEC Mtb Alr [2] (setting [5]) it was 0.281 ± 0.013; in the experiment with E. coli TESEC Mtb Alr [2] (setting [6]) it was 0.295 ± 0.011; with E. coli TESEC Mtb Alr [2] (setting [7]), 0.166 ± 0.0027; in the experiment on E. coli TESEC Mtb Alr [2] (setting [8]), 0.176 ± 0.0085; in the experiment with E. coli TESEC Mtb Alr [2] (setting [9]), 0.148 ± 0.0027. The growth with E. coli TESEC Mtb Asd (setting [10]) is 0.213 ± 0.071; in the experiment with E. coli TESEC Mtb Asd (setting [11]), 0.343 ± 0.11; in the experiment on E. coli TESEC Mtb DapB (setting [12]), 0.187 ± 0.0082; in the experiment with E. coli TESEC Mtb DapB (setting [13]), 0.211 ± 0.036; in the experiment with E. coli TESEC Mtb Alr [3] (setting [14]), 0.3558 ± 0.0033; in the experiment with E. coli TESEC Mtb Alr [3] (setting [15]), 0.142 ± 0.053.
For `NC[C@@H]1O[C@H](O[C@H]2[C@@H](O)[C@H](O[C@@H]3[C@@H](O)[C@H](N)C[C@H](N)[C@H]3O[C@H]3O[C@H](CO)[C@@H](O)[C@H](O)[C@H]3N)O[C@@H]2CO)[C@H](N)[C@@H](O)[C@@H]1O` [Paromomycin sulfate], the growth was 0.251 ± 0.0064 in experiment [1]; 0.327 ± 0.0078 with E. coli TESEC Mtb Alr [2] (setting [5]); 0.275 ± 0.0073 with E. coli TESEC Mtb Alr [2] (setting [6]); 0.19 ± 0.0041 in the experiment on E. coli TESEC Mtb Alr [2] (setting [7]); 0.19 ± 0.013 in the experiment with E. coli TESEC Mtb Alr [2] (setting [8]); 0.163 ± 0.0039 in the experiment on E. coli TESEC Mtb Alr [2] (setting [9]). The growth in the experiment on E. coli TESEC Mtb Asd (setting [10]) came out at 0.496 ± 0.0058; in the experiment on E. coli TESEC Mtb Asd (setting [11]), 0.447 ± 0.027; in experiment [4] it was 0.535 ± 0.089; in the experiment with E. coli TESEC Mtb Alr [3] (setting [14]), 0.405 ± 0.014; with E. coli TESEC Mtb Alr [3] (setting [15]), 0.333 ± 0.0043.
Take `COc1cnc(NS(=O)(=O)c2ccc(N)cc2)nc1` [Sulfameter]: the growth in experiment [1] is 0.242 ± 0.0095; in the experiment on E. coli TESEC Mtb Alr [2] (setting [5]), 0.283 ± 0.0042; in the experiment on E. coli TESEC Mtb Alr [2] (setting [6]) it was 0.239 ± 0.011; in the experiment with E. coli TESEC Mtb Alr [2] (setting [7]) it was 0.218 ± 0.029; with E. coli TESEC Mtb Alr [2] (setting [8]), 0.158 ± 0.0061; with E. coli TESEC Mtb Alr [2] (setting [9]), 0.143 ± 0.0066. The growth with E. coli TESEC Mtb Asd (setting [10]) is 0.442 ± 0.039; in the experiment on E. coli TESEC Mtb Asd (setting [11]), 0.399 ± 0.024; in experiment [4], 0.516 ± 0.12; in the experiment with E. coli TESEC Mtb Alr [3] (setting [14]), 0.407 ± 0.021; in the experiment with E. coli TESEC Mtb Alr [3] (setting [15]), 0.336 ± 0.0042.
Turning to `CN(C)CCc1c[nH]c2ccc(Cn3cncn3)cc12` [Rizatriptan benzoate], the growth was determined as 0.24 ± 0.0036 in experiment [1]; 0.2899 ± 0.0026 in the experiment with E. coli TESEC Mtb Alr [2] (setting [5]); 0.258 ± 0.00081 in the experiment on E. coli TESEC Mtb Alr [2] (setting [6]); 0.198 ± 0.0062 in the experiment with E. coli TESEC Mtb Alr [2] (setting [7]); 0.213 ± 0.022 in the experiment on E. coli TESEC Mtb Alr [2] (setting [8]); 0.141 ± 0.006 with E. coli TESEC Mtb Alr [2] (setting [9]). Besides, the growth was found to be 0.337 ± 0.057 with E. coli TESEC Mtb Asd (setting [10]); 0.417 ± 0.051 in the experiment on E. coli TESEC Mtb Asd (setting [11]); 0.633 ± 0.061 in experiment [4]; 0.408 ± 0.012 in the experiment with E. coli TESEC Mtb Alr [3] (setting [14]); 0.34 ± 0.0085 with E. coli TESEC Mtb Alr [3] (setting [15]).
With `C[C@]12C=CC(=O)C=C1CC[C@@H]1[C@@H]2[C@@H](O)C[C@@]2(C)[C@H]1CC[C@]2(O)C(=O)CO` [Prednisolone], the growth in experiment [1] was 0.213 ± 0.0043; in the experiment on E. coli TESEC Mtb Alr [2] (setting [5]) it was 0.263 ± 0.0084; with E. coli TESEC Mtb Alr [2] (setting [6]), 0.248 ± 0.01; in the experiment on E. coli TESEC Mtb Alr [2] (setting [7]), 0.162 ± 0.0057; in the experiment on E. coli TESEC Mtb Alr [2] (setting [8]), 0.147 ± 0.0034; with E. coli TESEC Mtb Alr [2] (setting [9]), 0.13 ± 0.0047. Moreover, the growth with E. coli TESEC Mtb Asd (setting [10]) stood at 0.258 ± 0.038; with E. coli TESEC Mtb Asd (setting [11]), 0.456 ± 0.034; in experiment [4], 0.514 ± 0.065; in the experiment on E. coli TESEC Mtb Alr [3] (setting [14]), 0.426 ± 0.009; in the experiment on E. coli TESEC Mtb Alr [3] (setting [15]), 0.306 ± 0.011.
